Measured values taken from PMC7862700, “An all-to-all approach to the identification of sequence-specific readers for epigenetic DNA modifications on cytosine”.

Tests used:
Experiment in all cases: DAPPL (digital affinity profiling via proximity ligation, sequencing); 10 mM Tris-HCl pH 7.5, 50 mM NaCl, 1 mM DTT, 4% glycerol, room temperature, 30 min; GST-TFs on glutathione beads, 16-mer random dsDNA library, 0.1% formaldehyde crosslink after washing; high values mean tight binding
FEV = target: T1, FEV (Homo sapiens, UniProt Q99581 1-238); details: protein: recombinant; tags: N-terminal GST; dsDNA, one strand shown
T1 sequence: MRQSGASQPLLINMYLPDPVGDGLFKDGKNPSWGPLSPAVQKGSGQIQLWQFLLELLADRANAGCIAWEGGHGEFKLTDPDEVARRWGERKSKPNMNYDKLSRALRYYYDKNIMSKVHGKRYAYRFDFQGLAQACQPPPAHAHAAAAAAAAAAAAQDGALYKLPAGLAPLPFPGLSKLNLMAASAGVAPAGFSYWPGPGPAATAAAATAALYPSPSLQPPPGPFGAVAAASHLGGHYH
Outline: (§1)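 GST fusions of human transcription factors were expressed in yeast and captured with glutathione beads. Once given DNA barcodes and pooled alongside a tag-only sample, they were incubated for 30 min at room temperature with 200 nmole of a random double-stranded 16-mer DNA library in Tris/NaCl/DTT/glycerol buffer, then washed, crosslinked (0.1% formaldehyde), proximity-ligated, PCR-amplified and sequenced on an Illumina NextSeq500. The binding signal of each hexamer is its read frequency for a factor divided by its frequency for the tag-only sample.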

ETV5 = ETV5 (Homo sapiens, UniProt P41161 1-510); details: protein: recombinant; tags: N-terminal GST; dsDNA, one strand shown
Outline: as §1

HSF1 = HSF1 (Homo sapiens, UniProt Q00613 1-529); details: protein: recombinant; tags: N-terminal GST; chain copies: 3; dsDNA, one strand shown
Outline: as §1

SPIC = target: T2, SPIC (Homo sapiens, UniProt Q8N5J4 1-248); details: protein: recombinant; tags: N-terminal GST; dsDNA, one strand shown
T2 sequence: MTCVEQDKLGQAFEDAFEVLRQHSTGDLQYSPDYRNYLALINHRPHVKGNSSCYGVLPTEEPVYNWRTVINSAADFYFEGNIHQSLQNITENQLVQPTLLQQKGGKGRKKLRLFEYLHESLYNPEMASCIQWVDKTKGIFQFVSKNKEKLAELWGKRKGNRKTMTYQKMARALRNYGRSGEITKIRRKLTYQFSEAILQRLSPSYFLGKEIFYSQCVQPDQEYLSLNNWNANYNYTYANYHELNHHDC
Outline: as §1

ELF4 = ELF4 (Homo sapiens, UniProt Q99607 1-663); details: protein: recombinant; tags: N-terminal GST; dsDNA, one strand shown
Outline: as §1

ELK4 = target: T3, ELK4 (Homo sapiens, UniProt P28324-2 1-405); details: protein: recombinant; tags: N-terminal GST; dsDNA, one strand shown
T3 sequence: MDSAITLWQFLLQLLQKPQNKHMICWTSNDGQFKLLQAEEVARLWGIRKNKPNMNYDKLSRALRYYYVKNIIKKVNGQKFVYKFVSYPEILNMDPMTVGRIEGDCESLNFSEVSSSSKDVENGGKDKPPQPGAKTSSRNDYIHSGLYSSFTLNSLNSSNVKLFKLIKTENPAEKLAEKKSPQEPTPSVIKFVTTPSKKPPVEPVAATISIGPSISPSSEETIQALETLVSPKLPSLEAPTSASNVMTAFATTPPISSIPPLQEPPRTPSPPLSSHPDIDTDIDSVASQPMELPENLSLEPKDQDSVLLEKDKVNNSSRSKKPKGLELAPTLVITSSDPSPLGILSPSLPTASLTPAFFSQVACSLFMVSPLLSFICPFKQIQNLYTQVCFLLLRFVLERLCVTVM
Outline: as §1

ETV2 = target: T4, ETV2 (Homo sapiens, UniProt O00321 1-342); details: protein: recombinant; tags: N-terminal GST; dsDNA, one strand shown
T4 sequence: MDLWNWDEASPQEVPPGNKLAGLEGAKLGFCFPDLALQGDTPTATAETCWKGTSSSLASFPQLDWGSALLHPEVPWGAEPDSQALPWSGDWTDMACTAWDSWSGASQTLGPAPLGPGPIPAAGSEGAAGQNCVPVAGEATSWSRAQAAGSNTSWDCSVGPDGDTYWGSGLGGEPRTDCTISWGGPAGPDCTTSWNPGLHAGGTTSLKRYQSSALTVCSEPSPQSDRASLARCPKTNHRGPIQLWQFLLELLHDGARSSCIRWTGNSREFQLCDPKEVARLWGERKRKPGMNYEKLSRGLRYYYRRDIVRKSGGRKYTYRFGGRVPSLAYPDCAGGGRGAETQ
Outline: as §1

ELF3 = target: T5, ELF3 (Homo sapiens, UniProt P78545 1-371); details: protein: recombinant; tags: N-terminal GST; dsDNA, one strand shown
T5 sequence: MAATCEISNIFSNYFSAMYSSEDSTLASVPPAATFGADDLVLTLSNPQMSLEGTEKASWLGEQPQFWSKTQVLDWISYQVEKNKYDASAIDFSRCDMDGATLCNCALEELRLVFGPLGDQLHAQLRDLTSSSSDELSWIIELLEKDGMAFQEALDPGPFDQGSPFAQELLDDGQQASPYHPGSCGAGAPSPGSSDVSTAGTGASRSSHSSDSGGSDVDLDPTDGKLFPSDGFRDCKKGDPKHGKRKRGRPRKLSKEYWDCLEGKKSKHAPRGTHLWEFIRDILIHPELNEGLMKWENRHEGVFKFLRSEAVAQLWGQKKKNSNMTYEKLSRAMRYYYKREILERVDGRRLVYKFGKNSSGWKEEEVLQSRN
Outline: as §1

ETV1 = ETV1 (Homo sapiens, UniProt P50549 1-477); details: protein: recombinant; tags: N-terminal GST; dsDNA, one strand shown
Outline: as §1

Sequence of ETV1 (P50549 whole entry): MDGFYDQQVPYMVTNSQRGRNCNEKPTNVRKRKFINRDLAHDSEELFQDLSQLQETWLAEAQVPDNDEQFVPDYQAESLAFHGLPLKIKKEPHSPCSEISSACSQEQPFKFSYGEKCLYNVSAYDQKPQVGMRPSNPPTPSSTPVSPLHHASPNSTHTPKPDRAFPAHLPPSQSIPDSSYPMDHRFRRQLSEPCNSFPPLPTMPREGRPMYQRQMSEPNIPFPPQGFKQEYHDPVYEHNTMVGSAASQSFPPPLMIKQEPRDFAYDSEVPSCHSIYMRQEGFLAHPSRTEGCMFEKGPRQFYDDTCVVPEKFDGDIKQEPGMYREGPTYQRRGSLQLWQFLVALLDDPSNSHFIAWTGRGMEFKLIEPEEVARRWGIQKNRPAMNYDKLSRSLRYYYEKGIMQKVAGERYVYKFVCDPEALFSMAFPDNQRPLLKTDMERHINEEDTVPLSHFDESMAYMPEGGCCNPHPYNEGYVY
Sequence of HSF1 (Q00613 whole entry): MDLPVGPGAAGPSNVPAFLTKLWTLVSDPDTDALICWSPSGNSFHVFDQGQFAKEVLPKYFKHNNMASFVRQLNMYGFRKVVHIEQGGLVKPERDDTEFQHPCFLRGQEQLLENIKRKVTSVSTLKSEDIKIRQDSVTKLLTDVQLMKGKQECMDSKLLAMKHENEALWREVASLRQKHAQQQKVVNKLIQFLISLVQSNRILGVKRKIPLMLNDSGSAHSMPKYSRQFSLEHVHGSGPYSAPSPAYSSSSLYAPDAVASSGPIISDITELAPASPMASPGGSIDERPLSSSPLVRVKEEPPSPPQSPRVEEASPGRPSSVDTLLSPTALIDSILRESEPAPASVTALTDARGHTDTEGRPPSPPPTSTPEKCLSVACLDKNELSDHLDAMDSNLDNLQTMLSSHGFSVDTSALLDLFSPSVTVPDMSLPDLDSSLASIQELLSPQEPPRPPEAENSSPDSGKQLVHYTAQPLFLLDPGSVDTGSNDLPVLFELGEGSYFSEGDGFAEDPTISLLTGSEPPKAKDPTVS
Sequence of ETV5 (P41161 whole entry): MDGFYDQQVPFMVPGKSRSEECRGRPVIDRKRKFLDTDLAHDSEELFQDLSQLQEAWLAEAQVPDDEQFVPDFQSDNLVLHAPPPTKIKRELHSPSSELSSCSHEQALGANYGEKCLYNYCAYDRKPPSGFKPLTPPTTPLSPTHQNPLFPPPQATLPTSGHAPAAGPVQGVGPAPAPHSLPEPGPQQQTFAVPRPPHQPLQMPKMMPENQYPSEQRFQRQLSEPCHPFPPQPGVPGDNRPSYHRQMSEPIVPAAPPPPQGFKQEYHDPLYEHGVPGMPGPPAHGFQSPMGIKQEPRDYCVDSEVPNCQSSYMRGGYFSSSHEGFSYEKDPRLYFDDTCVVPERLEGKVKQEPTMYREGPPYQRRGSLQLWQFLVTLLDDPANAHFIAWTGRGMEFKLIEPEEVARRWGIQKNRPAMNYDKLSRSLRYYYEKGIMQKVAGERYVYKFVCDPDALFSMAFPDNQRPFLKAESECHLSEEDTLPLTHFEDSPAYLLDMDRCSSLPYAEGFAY
Sequence of ELF4 (Q99607 whole entry): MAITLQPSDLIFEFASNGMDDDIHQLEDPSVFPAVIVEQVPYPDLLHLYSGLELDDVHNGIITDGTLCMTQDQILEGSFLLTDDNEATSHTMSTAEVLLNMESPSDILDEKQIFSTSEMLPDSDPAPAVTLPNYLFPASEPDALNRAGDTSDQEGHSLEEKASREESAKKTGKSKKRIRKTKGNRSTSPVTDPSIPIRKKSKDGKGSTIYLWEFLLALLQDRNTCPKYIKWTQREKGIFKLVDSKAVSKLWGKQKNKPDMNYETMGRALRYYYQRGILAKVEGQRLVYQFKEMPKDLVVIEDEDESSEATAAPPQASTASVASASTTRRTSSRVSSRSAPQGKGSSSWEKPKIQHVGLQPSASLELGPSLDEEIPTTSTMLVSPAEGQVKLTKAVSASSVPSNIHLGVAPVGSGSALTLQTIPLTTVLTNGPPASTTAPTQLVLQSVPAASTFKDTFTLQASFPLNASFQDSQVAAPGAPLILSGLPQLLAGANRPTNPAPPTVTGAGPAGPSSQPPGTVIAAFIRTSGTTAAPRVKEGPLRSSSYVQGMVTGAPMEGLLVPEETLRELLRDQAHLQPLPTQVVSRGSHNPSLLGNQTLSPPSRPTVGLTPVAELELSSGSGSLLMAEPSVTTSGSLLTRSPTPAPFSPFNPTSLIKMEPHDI

## ATGCAC
FEV
  binding signal: 1.37 fold enrichment (6-mer frequency, TF over GST control)
ETV5
  binding signal: 1.28 fold enrichment (6-mer frequency, TF over GST control)
HSF1
  binding signal: 1.03 fold enrichment (6-mer frequency, TF over GST control)
SPIC
  binding signal: 1.19 fold enrichment (6-mer frequency, TF over GST control)
ELF4
  binding signal: 1.3 fold enrichment (6-mer frequency, TF over GST control)
ELK4
  binding signal: 1.36 fold enrichment (6-mer frequency, TF over GST control)
ETV2
  binding signal: 1.3 fold enrichment (6-mer frequency, TF over GST control)
ELF3
  binding signal: 1.36 fold enrichment (6-mer frequency, TF over GST control)
ETV1
  binding signal: 1.19 fold enrichment (6-mer frequency, TF over GST control)
